Drawing on PubChem BioAssay, this text covers z-score and composite z-score for ten compounds.

A short description of test [1]: HepG2 liver cancer cell viability effects, profiling panel, resazurin fluorescence, 24 h, PK04 Diversity Set (AID 1172). Also: test concentration not given here. As to conditions: higher = more signal. For orientation: The colour change of resazurin is a common sign of viable cells or microbes.
Test [2] in a line: basal S. cerevisiae growth modulation, no modifier, primary screen, OD600, strain BY4716, 24 h, basal condition (AID 1173). As to conditions: OD600, 24 h, higher = more signal, called active from +8 up or from −8 down.
Test [3] can be described thus: MM1S myeloma cell viability, profiling panel, resazurin fluorescence, basal, 24 h, PK04 Diversity Set (AID 1174).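 Also: MM1S multiple myeloma cell line; test concentration not given here.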 The note with it: higher = more signal, called active from +8 up or from −8 down.
The target in test [4] is Dihydroorotate dehydrogenase (quinone), mitochondrial (Plasmodium falciparum (isolate 3D7)) (UniProt Q08210). The test can be described thus: PfDHODH enzyme inhibitors, primary screen, biochemical, C-terminal His tag, absorbance 600 nm (AID 1175).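 Also: recombinant parasite enzyme with a five histidine tag at its C terminus; test concentration not given here.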 As to conditions: DCIP absorbance 600 nm, higher = more signal, called active from +8 up or from −8 down.
Sequence of Dihydroorotate dehydrogenase (quinone), mitochondrial (Plasmodium falciparum (isolate 3D7)) (Q08210 whole entry, looked up): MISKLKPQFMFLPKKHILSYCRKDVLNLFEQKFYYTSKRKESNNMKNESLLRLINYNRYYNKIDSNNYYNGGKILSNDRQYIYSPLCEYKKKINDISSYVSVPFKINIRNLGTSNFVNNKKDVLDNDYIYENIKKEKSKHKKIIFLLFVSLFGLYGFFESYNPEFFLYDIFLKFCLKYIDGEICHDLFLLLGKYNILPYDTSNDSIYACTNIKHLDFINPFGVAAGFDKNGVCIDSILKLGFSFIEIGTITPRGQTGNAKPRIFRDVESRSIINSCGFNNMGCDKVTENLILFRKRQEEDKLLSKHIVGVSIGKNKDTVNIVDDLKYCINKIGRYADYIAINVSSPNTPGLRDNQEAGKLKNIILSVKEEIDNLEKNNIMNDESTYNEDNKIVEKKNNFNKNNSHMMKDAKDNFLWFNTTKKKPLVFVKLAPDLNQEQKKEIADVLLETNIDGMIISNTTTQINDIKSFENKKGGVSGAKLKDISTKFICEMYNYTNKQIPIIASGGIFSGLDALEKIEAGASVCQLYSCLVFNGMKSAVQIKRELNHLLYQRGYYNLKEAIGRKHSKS
Test [5] is described as follows: P. aeruginosa biofilm formation inhibitors, primary screen, strain PAO1, LB-PBS medium, absorbance 600 nm (AID 1176). Also: test concentration not given here. As to conditions: P. aeruginosa PAO1 growth/biofilm, A600, 12 h; higher = more signal.
A short description of test [6]: S. cerevisiae RM11-1a growth modifiers, primary screen, strain RM11-1a, OD600, basal, 24 h (AID 1177).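 Also: cultures grown under basal conditions with no added stressor; test concentration not given here.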 As to conditions: OD600, 24 h, higher = more signal, called active from +8 up or from −8 down.
The nature of test [7]: E. coli acrAB mutant growth effects, primary screen, E. coli filamentation inducers, strain DRC39, OD650, 24 h (AID 1178).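 Also: growth measured as culture turbidity by optical density at 650 nm; test concentration not given here.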 The note with it: higher = more signal, called active from +8 up or from −8 down.
Test [8] is described as follows: E. coli acrAB mutant growth effects, primary screen, E. coli filamentation inducers, strain DRC39, OD650, 48 h (AID 1179).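 Also: screen aims at cell division blockers that make cells filament.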 The note with it: E. coli DRC39 delta-acrAB growth, higher = more signal, called active from +8 up or from −8 down.
Test [9] is described as follows: RPMI8226 myeloma cell viability, profiling panel, resazurin fluorescence, basal, 24 h, PK04 Diversity Set (AID 1180).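 Also: RPMI8826 multiple myeloma cell line at 5000 cells per well; test concentration not given here.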 As to conditions: higher = more signal.
In test [10] the target is E3 ubiquitin-protein ligase XIAP (Homo sapiens) (UniProt P98170). The test can be described thus: XIAP binders, primary screen, biophysical, small-molecule microarray, fluorescence 635 nm (AID 1181).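 Also: score merges 667 nm emission and signal to noise over triplicate slides.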 As to conditions: small-molecule microarray binding, higher = more signal.
Sequence of E3 ubiquitin-protein ligase XIAP (Homo sapiens) (P98170 whole entry, looked up): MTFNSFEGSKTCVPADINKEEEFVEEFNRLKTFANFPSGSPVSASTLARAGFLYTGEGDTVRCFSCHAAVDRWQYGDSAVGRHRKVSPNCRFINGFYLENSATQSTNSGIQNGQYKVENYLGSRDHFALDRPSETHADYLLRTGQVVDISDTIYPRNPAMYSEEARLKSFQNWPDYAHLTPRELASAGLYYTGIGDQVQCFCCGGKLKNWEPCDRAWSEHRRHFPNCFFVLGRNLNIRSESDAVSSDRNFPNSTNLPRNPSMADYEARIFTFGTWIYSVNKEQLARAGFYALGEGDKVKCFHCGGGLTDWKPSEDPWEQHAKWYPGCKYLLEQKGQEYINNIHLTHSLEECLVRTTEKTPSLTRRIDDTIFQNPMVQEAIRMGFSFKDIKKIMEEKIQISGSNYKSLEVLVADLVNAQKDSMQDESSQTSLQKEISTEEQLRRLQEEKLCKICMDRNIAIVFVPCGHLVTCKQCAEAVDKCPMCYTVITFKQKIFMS

SMILES strings stand for the structures. Active and inactive are the calls of the source. Unless noted, no rule for the calls is given here.

For `CC1=C([C@H](O)CCc2ccccc2)[C@H](CO)[C@@H]2C(=O)N(C)C(=O)[C@@H]2C1`, the z-score was -0.0457 in [1]; -2.32 (inactive) in test [2]; -0.382 (inactive) in test [3]; 0.176 (inactive) in [5]; 0.291 (inactive) in test [6]; 0.15 (inactive) in test [7]. In addition, the z-score in test [8] is 0.181 (inactive); in test [9], 0.149. Besides, the results for the composite z-score in test [4] and in [10] were -1.2 (inactive) and -0.152, respectively.

As for `CCC(CC)C(O)C1C=CC2C(=O)N(c3ccccc3)C(=O)C2N1Nc1ccc(C(C)C)cc1` (stereo not given), the z-score is -1.35 in test [1]; -0.129 (inactive) in test [2]; -0.636 (inactive) in test [3]; 0.89 (inactive) in test [5]; 1.27 (inactive) in test [6]; -0.171 (inactive) in test [7]. Further, the z-score in test [8] is -0.297 (inactive); in test [9] it was -0.0095. Further, the composite z-score in [4] is 0.851 (inactive); in test [10], 0.159.

Regarding `O=C1NC(=O)C2C1C=CC(C(O)c1c(F)cccc1Cl)N2Nc1ccc(Cl)cc1Cl` (stereo not given), the z-score was -3.13 in test [1]; -14.8 (active) in [2]; -2.21 (inactive) in [3]; 1.44 (inactive) in test [5]; -1.12 (inactive) in test [6]; -0.854 (inactive) in test [7]. The z-score is -1.44 (inactive) in test [8] and -2.2 in [9]. Besides, the composite z-score was 0.0047 (inactive) in test [4] and 0.482 in test [10].

Take `COC(=O)[C@@]1(Cc2ccccc2)[C@H]2c3cc(C(=O)N(C)C)n(CCN4CNCC4=O)c3C[C@H]2CN1C(=O)c1ccccc1`: the z-score was 0.0001 in test [1]; 1.13 (inactive) in [2]; -0.473 (inactive) in test [3]; -0.0703 (inactive) in [5]; 0.0591 (inactive) in [6]; -0.459 (inactive) in test [7]. Also, the z-score in test [8] was -0.217 (inactive); in test [9], 0.432. Moreover, the composite z-score in [4] was 0.0849 (inactive); in test [10] it was 0.404.

For `CN1C(=O)C2C=CC(C(O)COCc3ccccc3)N(N(c3ccccc3)c3ccccc3)C2C1=O` (stereo not given), the z-score in test [1] is 0.669; in [2], -2.9 (inactive); in [3] it was -0.902 (inactive); in [5], 1.04 (inactive); in [6], 0.591 (inactive); in test [7], 0.202 (inactive). Besides, the values for the z-score in test [8] and in test [9] were 0.0087 (inactive) and -0.861, respectively. Besides, the results for the composite z-score in test [4] and in [10] were -0.0748 (inactive) and 0.0537, respectively.

In the case of `COC(=O)C(CC#Cc1ccc2c(c1)[C@]1(C(=O)N2)[C@H](c2ccccc2OCCO)N2[C@H](c3ccccc3)[C@H](c3ccccc3)OC(=O)[C@H]2[C@@H]1C(=O)NC[C@H](O)c1ccccc1)C(=O)OC`, the z-score is -0.248 in [1]; 1.61 (inactive) in test [2]; -6.75 (inactive) in test [3]; 2.09 (inactive) in test [5]; 2.22 (inactive) in test [6]; 0.405 (inactive) in test [7]. Further, the z-score in test [8] was 0.615 (inactive); in test [9], -6.97. Also, the figures for the composite z-score in test [4] and in [10] were -4.58 (inactive) and 0.279, respectively.

`COc1ccc(NC(=O)O[C@H]2[C@H](OC(=O)Nc3ccccc3)[C@@H](OC(=O)Nc3ccccc3)[C@@H](OC)O[C@@H]2CO)cc1`: the z-score in test [1] is -1.58; in [2], 0.559 (inactive); in [3] it was -2.86 (inactive); in test [5], 0.304 (inactive); in test [6] it was 2.89 (inactive); in test [7], 0.717 (inactive). Further, the z-score was -0.141 (inactive) in test [8] and -1.61 in test [9]. Besides, the figures for the composite z-score in test [4] and in test [10] were 1.1 (inactive) and 0.131, respectively.

`NCCCCCNC(=O)[C@@H]1C[C@@H]2C(=O)NCC(=O)N2[C@@H]1c1cccc(OCCO)c1`: the z-score in test [1] was -0.727; in test [2], -0.202 (inactive); in [3] it was 0.584 (inactive); in test [5], 1.29 (inactive); in test [6], 0.561 (inactive); in test [7] it was -0.0625 (inactive). Moreover, the values for the z-score in test [8] and in [9] were -0.485 (inactive) and 0.974, respectively. Besides, the results for the composite z-score in test [4] and in [10] were -0.73 (inactive) and 0.012, respectively.

Consider `CN1C(=O)C2C=CC(C(O)c3cccc4ccccc34)N(N3CCCCC3)C2C1=O` (stereo not given), for which the z-score is -0.908 in test [1]; 1.51 (inactive) in test [2]; -1.41 (inactive) in test [3]; -0.0625 (inactive) in [5]; -0.334 (inactive) in test [6]; -0.619 (inactive) in [7]. The z-score is -0.456 (inactive) in test [8] and -1.74 in test [9]. The composite z-score in test [4] is -0.0243 (inactive); in test [10], 0.0077.

Turning to `COCCOC(=O)N1C(=O)[C@@]2(c3cc(C#CCNC(N)=O)ccc31)[C@H](C(=O)N1CCc3cc(OC)c(OC)cc3C1)[C@H]1C(=O)O[C@H](c3ccccc3)[C@H](c3ccccc3)N1[C@@H]2c1ccccc1OCCO`, the z-score in test [1] is 0.0874; in test [2], 1.11 (inactive); in [3], 0.256 (inactive); in [5], 1.54 (inactive); in [6] it was 0.816 (inactive); in [7], 1.27 (inactive). The z-score in test [8] was 1.29 (inactive); in [9], 0.274. Moreover, the composite z-score was -1.68 (inactive) in [4] and 0.0578 in [10].
